NS1 inh: inhibitors of influenza NS1 protein function; Potency, µM (series often up to 46.1 µM); hit rate 0.4% among 270,000; note: actives are rising curves; nearly all actives have a fitted effect of over 50% in size
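OD600 was taken as the measure of yeast growth restored by compound in an NS1-expressing S. cerevisiae strain. Cells had been washed out of glucose medium and diluted 1:100 into galactose -URA medium, pH 6.0.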
Pf growth 96h: P. falciparum growth inhibition at 96 hour, primary screen for plastid delayed-death inhibitors; P. falciparum luciferase reporter growth, 96 h; Potency, µM (titrated, usually from 28.7 µM), actives largely listed as inhibitors; hit rate 6.9% among 320,000; active = well fitted inhibition curve with a large enough effect; inconclusive = small, poorly fitted or top-dose-only effect, or another doubt; inactive = no such curve, though single readings can be large or run the other way
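Two-generation exposure (96 h) targets delayed-death phenotype. Reporter parasites carrying integrated firefly luciferase, in red cells at 2% hematocrit and 0.05% parasitemia final, kept at 37 C, 5% CO2; luminescence loss indicates inhibition.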
SARS PLpro yeast: blocks SARS-CoV papain-like protease in a yeast assay. S. cerevisiae expressing SARS-CoV PLpro, growth rescue. hit rate 0.19% among 330,000. Potency, µM (doses to about 32.9 µM), usual class: activators; note: nearly all actives have a fitted effect of over 55% in size
CHX counter: affects cycloheximide protein synthesis inhibition readout, counter-screen; cell reporter, cycloheximide protein synthesis inhibition counterscreen; hit rate 12% among 300,000; max response, %; AID 2314; in the data active = max response mostly above about 13%, no sharp cut-off; inactive = mostly below about 14%; note: read at 38.3 µM for the half of the compounds with a filed dose
Pf growth 48h: inhibits P. falciparum growth in the first generation, 48 h. Potency, µM (titrated, usually from 28.7 µM), actives largely listed as inhibitors. P. falciparum luciferase growth in erythrocytes, 48 h. hit rate 5.9% among 310,000; active = well fitted inhibition curve with a large enough effect; inconclusive = small, poorly fitted or top-dose-only effect, or another doubt; inactive = no such curve, though single readings can be large or run the other way
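First compound was added to culture medium, then infected red cells at 0.1% parasitemia and 2% hematocrit (final). After incubation at 37 C under 5% CO2, luciferase detection reagent was dispensed and light output recorded.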
Shiga toxin inh: Shiga toxin inhibition; Vero cells, Shiga toxin protein synthesis inhibition reporter; inhibition, % at 38.7 µM; hit rate 9.2% among 290,000; in the data active = inhibition mostly above about 28%, no sharp cut-off; inactive = mostly below about 43%
Large screens that a line does not name were inactive. Compounds with a hit are over-represented: about 21% of the library has one in this group of screens. Unless noted, calls come from the whole dose curve.

O=C(c1ccc(-c2cc(Cl)ccc2Cl)o1)N1CCOCC1	Pf growth 96h inconclusive, CHX counter 16
Cc1c(C(c2cccc(Br)c2)c2c(C)n(C)n(-c3ccccc3)c2=O)c(=O)n(-c2ccccc2)n1C	Pf growth 48h inconclusive
COc1ccc2oc(C(=O)OCC(=O)N(C)C3CCCCC3)c(C)c2c1	none (no result: NS1 inh, CHX counter, Shiga toxin inh)
O=c1ccc(-c2ccc(S(=O)(=O)Nc3cccc(Br)c3)o2)n[nH]1	none
O=C(COc1coc(CN2CCc3ccccc3C2)cc1=O)Nc1ccc([N+](=O)[O-])cc1	Pf growth 96h inconclusive, Pf growth 48h inconclusive (no result: NS1 inh, CHX counter, Shiga toxin inh)
Cc1cc(SCC(=O)N/N=C/c2ccco2)nc2ccccc12	none
N#Cc1c(-c2ccc(Cl)cc2Cl)nc2n(c1=O)CCS2	none (no result: Pf growth 48h)
COc1ccccc1OCCNC(=O)C1CC(=O)N(c2cccc(SC)c2)C1 (stereo not given)	none (no result: NS1 inh, CHX counter, Shiga toxin inh)
CCOC(=O)N1CCC(N2C(=O)c3ccc(C(=O)Nc4ccc(OC)cc4)cc3C2=O)CC1	Pf growth 96h inconclusive
Cc1ccccc1NC(=O)CN(C)S(=O)(=O)c1ccc2c(c1)n(C)c(=O)c(=O)n2C	Pf growth 96h 10µM, Pf growth 48h inconclusive
Cc1cccc(C)c1NC(=O)CN(C)C(=O)Cn1c(=O)cnc2ccccc21	none
COC(=O)c1cccc(NC(=O)CN2CCOCC2)c1	Pf growth 96h 10µM
Cc1nc(C)c(C(=O)NNC(=O)c2ccc(Br)cc2)s1	none
CCN(CC)CC(=O)Nc1c(C#N)cnn1-c1ccccc1	none
CCS(=O)(=O)c1nc(S(=O)(=O)c2ccc(Cl)cc2)c(N2CCC3(CC2)OCCO3)s1	none
Cc1c(Cl)ccc2c(C(=O)Nc3cc(C(C)(C)C)on3)cc(-c3ccccn3)nc12	Pf growth 96h 2.1µM
COc1ccc(C(=O)N=S2CCN(C(=O)c3ccc(Cl)cc3)CC2)cc1	none
O=C(Cc1csc(Nc2nc(=S)[nH]c3ccccc23)n1)N1CCN(c2cccc(C(F)(F)F)c2)CC1	none
CCCN(CCC)S(=O)(=O)c1ccc(C(=O)Nc2cc3oc4ccccc4c3cc2OC)cc1	CHX counter 19, Pf growth 48h 10µM
CN(C)c1ccc(C(=O)/C=C/c2ccco2)cc1	CHX counter 50, Shiga toxin inh 112
COc1ccc(OC)c(NC(=O)c2ccc(OC3CSC3)cc2)c1	CHX counter 21 (no result: NS1 inh)
CN=c1scc(C)n1/N=C/c1ccc(O)cc1	CHX counter 38, Shiga toxin inh 117 (no result: Pf growth 96h)
CC(C)Cn1nc(C(=O)Nc2cccc(C(=O)NC3CC3)c2)c2ccccc2c1=O	Pf growth 96h inconclusive, Pf growth 48h inconclusive (no result: NS1 inh, CHX counter, Shiga toxin inh)
COc1ccccc1NC(=O)c1ccc2c(c1)OCO2	Pf growth 96h inconclusive, CHX counter 50, Shiga toxin inh 82
CC(C)=CC(O)C/C(C)=C/COc1ccc2ccc(=O)oc2c1 (stereo not given)	CHX counter 8.6
COc1ccc(C(=O)Nc2nc(C)c(C)s2)cc1OC	Pf growth 96h inconclusive, CHX counter 55, Shiga toxin inh 96
NCCCC[C@H](NC(=O)[C@@H]1CCCN1C(=O)[C@@H](N)CCCN=C(N)N)C(=O)N1CCC[C@H]1C(=O)N[C@@H](CCC(N)=O)C(=O)N[C@@H](CCC(N)=O)C(=O)N[C@@H](Cc1ccccc1)C(=O)O	none (no result: NS1 inh, Pf growth 96h, SARS PLpro yeast, Pf growth 48h)
CCCCOc1ccc(Br)cc1/C(C)=N/NC1=NCCN1	Pf growth 48h 4.7µM
OCCSc1nnc(Nc2ccccc2)s1	Pf growth 96h inconclusive, CHX counter 38, Shiga toxin inh 87
COc1ccc2oc(C(=O)NC(C)(C)C)c(C)c2c1	CHX counter 49, Shiga toxin inh 96 (no result: NS1 inh)
S=c1sc(SCCOc2ccccc2)nn1-c1ccccc1	none
CC(NC(=O)C1CCN(S(=O)(=O)c2cnc[nH]2)CC1)c1ccccc1 (stereo not given)	none
C#CCNC(=O)C1=C[C@H](c2ccc3c(c2)OCO3)C[C@H](OCc2ccc(CO)cc2)O1	Pf growth 96h inconclusive, CHX counter 18, Pf growth 48h inconclusive
CON(C)C(=O)Nc1ccc(Br)cc1	none (no result: NS1 inh, Pf growth 96h, SARS PLpro yeast, Pf growth 48h)
COc1cc(C2NC(=S)NC(C)=C2C(=O)Nc2cc(C)cc(C)c2)ccc1O (stereo not given)	none
CC(=O)c1ccc(NC(=O)C2CCCNC2=O)cc1 (stereo not given)	Pf growth 96h 5.22µM
O=C(CN1CCN(c2ccccc2O)CC1)Nc1ccc2c(c1)OCCCO2	Pf growth 48h 13µM (no result: NS1 inh, CHX counter, Shiga toxin inh)
CC(CNC(=O)c1ccccc1Cl)c1ccccc1 (stereo not given)	CHX counter 34, Shiga toxin inh 36
COc1ccc(-c2noc(Cc3cccs3)n2)cc1	CHX counter 32, Shiga toxin inh 82
CC(=O)c1cccc(NC(=O)/C(=C\c2ccco2)NC(=O)c2cccs2)c1	Pf growth 96h inconclusive, CHX counter 12.9, Shiga toxin inh 28.6
Cc1cc(NC(=O)c2cc(-c3ccccc3Cl)nc3ccccc23)no1	Pf growth 96h inconclusive, Pf growth 48h 13µM
O=C(NN=C(Cc1ccccc1)Cc1ccccc1)c1ccc(F)cc1	Pf growth 96h 13µM, CHX counter 36, Shiga toxin inh 77
COc1ccc([N+](=O)[O-])cc1C(=O)C(=O)c1ccccc1	none
COc1ccccc1Cc1nc(-c2cccnc2)no1	CHX counter 37, Pf growth 48h inconclusive, Shiga toxin inh 55
O=C(c1cc2cc3ccc(Cl)cc3nc2o1)N1CCCCCC1	CHX counter 21, Shiga toxin inh 79
CN(Cc1nc(-c2cccnc2)no1)S(=O)(=O)c1ccc(Br)cc1	Pf growth 96h 8.3µM
CC(C)CC(=O)Nc1nnc(CSCc2ccc(F)cc2)s1	Pf growth 96h inconclusive
N#Cc1cc2ccccc2nc1SCc1ccccn1	CHX counter 59.4, Shiga toxin inh 147.2 (no result: Pf growth 96h)
O=C(NCc1ccccc1)c1nccnc1CO	Pf growth 96h 10µM
CCN(c1ccc(NC(=O)COC(=O)c2cc3ccccc3oc2=O)cc1)C(C)C	none (no result: NS1 inh)
CCCCCC(=O)NNC1CC(=O)N(c2ccccc2)C1=O (stereo not given)	none
CN(N=O)C(=O)N[C@H]1[C@@H](O)[C@H](O)[C@H](CO)O[C@@H]1O	none (no result: NS1 inh, SARS PLpro yeast, CHX counter, Shiga toxin inh)
Cc1nn(-c2ccccc2)c2c1C1(C(=O)N3c4c(cccc41)C(C)CC3(C)C)C(C#N)=C(N)O2 (stereo not given)	Pf growth 48h inconclusive (no result: Pf growth 96h)
